# Assay: qHTS profiling of the MIPE4 collection as inhibitors of Plasmodium falciparum (DD2) proliferation (Rep 2) (AID 743346)
# Details: P. falciparum Dd2 in erythrocytes, SYBR Green DNA, 72 h; at 28.5 µM unless noted
# How it was run: (§1)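 Parasite DNA was quantified by SYBR Green I fluorescence (ex 485, em 535 nm) after overnight lysis in saponin/Triton buffer at room temperature. Cultures at 0.3% parasitemia and 2.5% hematocrit were first exposed to compound for 72 h at 37 C; signals were normalised to artemisinin (0.29 uM) and vehicle wells.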
row,Compound,"parasite growth, % of control (lower = inhibition)"
1,CC(C)c1nn(-c2c(Cl)cccc2Cl)c2nc(Cc3ccc(OCCO)cc3)[nH]c(=O)c12,27.3%
2,CC(O)C1C(=O)N2C(C(=O)O)=C(SC3CNC(C(=O)N(C)C)C3)C(C)C12 (stereo not given),82.6%
3,Nc1ccn([C@@H]2O[C@H](CO)[C@H](O)C2(F)F)c(=O)n1,8.03%
4,CC(C)Nc1cc(C(F)(F)F)cc2nc(NC(=O)c3cccnc3)nn12,92.3%
5,C=CC(=O)Nc1cccc(Oc2nc(Nc3ccc(N4CCN(C)CC4)cc3)ncc2Cl)c1,34.6%
6,O=C(CCCCCCNC(=O)c1cnc(N(c2ccccc2)c2ccccc2)nc1)NO,7.25%
7,Cc1nc(Nc2n[nH]c3c2CN(C(=O)N[C@H](CN(C)C)c2ccccc2)C3(C)C)c2sccc2n1,9.85%
8,CC(C)(C)NC(=O)[C@H]1CN(Cc2cccnc2)CCN1C[C@@H](O)C[C@@H](Cc1ccccc1)C(=O)N[C@H]1c2ccccc2C[C@H]1O,27.8%
9,Cc1cc(Nc2nc(N[C@@H](C)c3ccc(F)cc3)c(C#N)cc2F)n[nH]1,9.75%
10,CN1CCN(Cc2ccc(NC(=O)Nc3ccc(Oc4cc(NC(=O)C5CC5)ncn4)cc3)cc2C(F)(F)F)CC1,14.2%
11,Cn1c(CNc2ccc(C(=N)N)cc2)nc2cc(C(=O)N(CCC(=O)O)c3ccccn3)ccc21,86.3% [at 9.64 µM]
12,O=C(CCCCCCC(=O)Nc1ccc([C@H]2O[C@@H](CSc3nc(-c4ccccc4)c(-c4ccccc4)o3)C[C@@H](c3ccc(CO)cc3)O2)cc1)NO,7.19%
13,COc1ccc(F)c(F)c1C(=O)c1cnc(NC2CCN(S(C)(=O)=O)CC2)nc1N,26%
14,CNC(=O)c1ccc(-c2cnc3ncc(Cc4ccc5ncccc5c4)n3n2)cc1F,37.1%
15,COc1ccc(-n2nc(C(N)=O)c3c2C(=O)N(c2ccc(N4CCCCC4=O)cc2)CC3)cc1,61.9%
16,CNC(=O)CN1CCC(Oc2cc3c(Nc4cccc(Cl)c4F)ncnc3cc2OC)CC1,16%
17,CC(C)c1cnn2c(NCc3ccccc3)cc(N[C@@H](CO)[C@H](O)CO)nc12,21.4%
18,O=C(Nc1cn[nH]c1-c1nc2ccc(CN3CCOCC3)cc2[nH]1)NC1CC1,8.07%

row,Compound,"parasite growth, % of control (lower = inhibition)"
1,O=C(Nc1nc2cccc(-c3ccc(CN4CCS(=O)(=O)CC4)cc3)n2n1)C1CC1,62.8%
2,CN(C)c1nc(Cc2ccc(NC(=O)c3ccc4ccccc4c3)cc2)nc(Cl)c1CC(=O)O,42.6%
3,OCc1ccc(-c2ccc(-c3ccc(CO)s3)o2)s1,47.9%
4,COC(=O)C1=C(C)NC(C)=C(C(=O)OCCN2CCN(C(c3ccccc3)c3ccccc3)CC2)C1c1cccc([N+](=O)[O-])c1 (stereo not given),43.1%
5,CNC(=O)c1ccc(N2C(=S)N(c3cnc(C#N)c(C(F)(F)F)c3)C(=O)C23CCC3)cc1F,39%
6,CCc1cc2c(cc1N1CCC(N3CCOCC3)CC1)C(C)(C)c1[nH]c3cc(C#N)ccc3c1C2=O,33.7%
7,CC(C)c1cc(C(=O)N2Cc3ccc(CN4CCN(C)CC4)cc3C2)c(O)cc1O,9.28%
8,CC(C)c1cc(-c2n[nH]c(=O)n2-c2ccc3c(ccn3C)c2)c(O)cc1O,8.97%
9,Cc1cc(CN2CCN(c3c(Br)cnc4nc(-c5ccc(N6CCN(C)CC6)cc5)[nH]c34)CC2)no1,25.8%
10,Cc1ccc(CN2CCNCC2)cc1NC(=O)CNc1ccc(F)c(F)c1,63%
11,Nc1cccc(-c2cc3c(Oc4cccc(O)c4)ncnc3[nH]2)c1,52.9%
12,Cc1cc(Nc2cc(CN3CCOCC3)c3nc(C)c(Cc4ccc(Cl)cc4F)n3n2)n[nH]1,12.5%
13,Cc1c(C)n(Cc2ccc(-c3ccccc3C(=O)O)cc2)c2ccc(C(=O)N[C@@H](C)c3ccc([N+](=O)[O-])cc3)cc12,20.8%
14,CC(C)c1noc(N2CCC(COc3ccc(-c4ccc(S(C)(=O)=O)cc4)nc3)CC2)n1,49.7%
15,Nc1ncnc2c1c(-c1cccc(OCc3ccccc3)c1)cn2C1CC(CN2CCCC2)C1 (stereo not given),9.07%
16,O=C(Nc1ncc(-c2cc(C(F)F)nn2-c2c(Cl)cccc2Cl)s1)C1CC1,31.4%
17,O=C(Cc1ccc(-c2ccc(OCCN3CCOCC3)cc2)cn1)NCc1ccccc1,27.1%

# Assay: qHTS profiling of the MIPE4 collection as inhibitors of Plasmodium falciparum (HB3) proliferation (AID 743347);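 note: plate controls were DMSO vehicle wells for no effect and artemisinin wells for full effect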
# Details: P. falciparum HB3 in erythrocytes, SYBR Green DNA, 72 h; at 28.5 µM unless noted
# How it was run: as §1
row,Compound,"growth, % of control"
1,CC(C)c1nn(-c2c(Cl)cccc2Cl)c2nc(Cc3ccc(OCCO)cc3)[nH]c(=O)c12,21.7%
2,CC(O)C1C(=O)N2C(C(=O)O)=C(SC3CNC(C(=O)N(C)C)C3)C(C)C12 (stereo not given),75.4%
3,Nc1ccn([C@@H]2O[C@H](CO)[C@H](O)C2(F)F)c(=O)n1,42.2%
4,CC(C)Nc1cc(C(F)(F)F)cc2nc(NC(=O)c3cccnc3)nn12,93.5%
5,C=CC(=O)Nc1cccc(Oc2nc(Nc3ccc(N4CCN(C)CC4)cc3)ncc2Cl)c1,5.58%
6,O=C(CCCCCCNC(=O)c1cnc(N(c2ccccc2)c2ccccc2)nc1)NO,11%
7,Cc1nc(Nc2n[nH]c3c2CN(C(=O)N[C@H](CN(C)C)c2ccccc2)C3(C)C)c2sccc2n1,6.35%
8,CC(C)(C)NC(=O)[C@H]1CN(Cc2cccnc2)CCN1C[C@@H](O)C[C@@H](Cc1ccccc1)C(=O)N[C@H]1c2ccccc2C[C@H]1O,7.39%
9,Cc1cc(Nc2nc(N[C@@H](C)c3ccc(F)cc3)c(C#N)cc2F)n[nH]1,6.34%
10,CN1CCN(Cc2ccc(NC(=O)Nc3ccc(Oc4cc(NC(=O)C5CC5)ncn4)cc3)cc2C(F)(F)F)CC1,7.58%
11,Cn1c(CNc2ccc(C(=N)N)cc2)nc2cc(C(=O)N(CCC(=O)O)c3ccccn3)ccc21,87.7% [at 9.64 µM]
12,O=C(CCCCCCC(=O)Nc1ccc([C@H]2O[C@@H](CSc3nc(-c4ccccc4)c(-c4ccccc4)o3)C[C@@H](c3ccc(CO)cc3)O2)cc1)NO,6.35%
13,COc1ccc(F)c(F)c1C(=O)c1cnc(NC2CCN(S(C)(=O)=O)CC2)nc1N,37.7%
14,CNC(=O)c1ccc(-c2cnc3ncc(Cc4ccc5ncccc5c4)n3n2)cc1F,10.4%
15,COc1ccc(-n2nc(C(N)=O)c3c2C(=O)N(c2ccc(N4CCCCC4=O)cc2)CC3)cc1,83.4%
16,CNC(=O)CN1CCC(Oc2cc3c(Nc4cccc(Cl)c4F)ncnc3cc2OC)CC1,5.64%
17,CC(C)c1cnn2c(NCc3ccccc3)cc(N[C@@H](CO)[C@H](O)CO)nc12,14.5%
18,O=C(Nc1cn[nH]c1-c1nc2ccc(CN3CCOCC3)cc2[nH]1)NC1CC1,4.19%

row,Compound,"growth, % of control"
1,O=C(Nc1nc2cccc(-c3ccc(CN4CCS(=O)(=O)CC4)cc3)n2n1)C1CC1,73.9%
2,CN(C)c1nc(Cc2ccc(NC(=O)c3ccc4ccccc4c3)cc2)nc(Cl)c1CC(=O)O,85.9%
3,OCc1ccc(-c2ccc(-c3ccc(CO)s3)o2)s1,64.5%
4,COC(=O)C1=C(C)NC(C)=C(C(=O)OCCN2CCN(C(c3ccccc3)c3ccccc3)CC2)C1c1cccc([N+](=O)[O-])c1 (stereo not given),18.9%
5,CNC(=O)c1ccc(N2C(=S)N(c3cnc(C#N)c(C(F)(F)F)c3)C(=O)C23CCC3)cc1F,41.2%
6,CCc1cc2c(cc1N1CCC(N3CCOCC3)CC1)C(C)(C)c1[nH]c3cc(C#N)ccc3c1C2=O,12.5%
7,CC(C)c1cc(C(=O)N2Cc3ccc(CN4CCN(C)CC4)cc3C2)c(O)cc1O,2.52%
8,CC(C)c1cc(-c2n[nH]c(=O)n2-c2ccc3c(ccn3C)c2)c(O)cc1O,1.94%
9,Cc1cc(CN2CCN(c3c(Br)cnc4nc(-c5ccc(N6CCN(C)CC6)cc5)[nH]c34)CC2)no1,4.61%
10,Cc1ccc(CN2CCNCC2)cc1NC(=O)CNc1ccc(F)c(F)c1,60.8%
11,Nc1cccc(-c2cc3c(Oc4cccc(O)c4)ncnc3[nH]2)c1,43.2%
12,Cc1cc(Nc2cc(CN3CCOCC3)c3nc(C)c(Cc4ccc(Cl)cc4F)n3n2)n[nH]1,5.44%
13,Cc1c(C)n(Cc2ccc(-c3ccccc3C(=O)O)cc2)c2ccc(C(=O)N[C@@H](C)c3ccc([N+](=O)[O-])cc3)cc12,7.19%
14,CC(C)c1noc(N2CCC(COc3ccc(-c4ccc(S(C)(=O)=O)cc4)nc3)CC2)n1,20.9%
15,Nc1ncnc2c1c(-c1cccc(OCc3ccccc3)c1)cn2C1CC(CN2CCCC2)C1 (stereo not given),8.63%
16,O=C(Nc1ncc(-c2cc(C(F)F)nn2-c2c(Cl)cccc2Cl)s1)C1CC1,19.5%
17,O=C(Cc1ccc(-c2ccc(OCCN3CCOCC3)cc2)cn1)NCc1ccccc1,11.9%
